Experimental findings from PubChem BioAssay (EPA / NIEHS) are described below.

Records with an inconclusive call do not appear. Activity calls are given as the source filed them. How the source made its calls: active means hit-call score of the fitted dose curve at least 0.9, where 1 is the maximum; inconclusive means response in the unintended direction; inactive means score below 0.9.

As a reminder, the AC50 is the midpoint of the concentration-response curve, whichever way the signal moves.

The target in this assay is Collagenase 3 (Homo sapiens) (UniProt P45452). Nature of the assay: NVS_ENZ_hMMP13: NovaScreen (NVS) Enzymatic Assay for human Matrix Metalloproteinase-13 (MMP13) (AID 2283182). The procedure: NVS_ENZ_hMMP13 is a biochemical, single-readout assay that uses extracted gene-proteins in a cell-free assay. Measurements were taken 1 hour after chemical dosing in a 96-well plate.NVS_ENZ_hMMP13 is one of one assay component(s) measured or calculated from the NVS_ENZ_hMMP13 assay. It is designed to make measurements of enzyme activity, a form of enzyme reporter, as detected with fluorescence intensity signals by Fluorescence technology.Data from the assay component NVS_ENZ_hMMP13 was analyzed into 1 assay endpoint. This assay endpoint, NVS_ENZ_hMMP13, was analyzed in the positive analysis fitting direction relative to DMSO as the negative control and baseline of activity. Using a type of enzyme reporter, loss-of-signal activity can be used to understand changes in the enzymatic activity as they relate to the gene MMP13. Furthermore, this assay endpoint can be referred to as a primary readout, because this assay has produced multiple assay endpoints where this one serves a enzymatic activity function. To generalize the intended target to other relatable targets, this assay endpoint is annotated to the protease intended target family, where the subfamily is matrix metalloproteinase.
Binding assays used specific radioligands (tritiated, iodinated) with non-radioactive competitive displacement ligands in agonist or antagonist protocols (as indicated) and various reference compounds and inhibitors to titrate specific binding to receptors and transporters. Most enzyme assays (CYPs, kinases, phosphatases, proteases, HDACs) used recombinant protein and specific substrates (fluorescence mostly, some colorimetric and radioactive) and inhibitors, followed by a biochemical separation of substrate and product. All assays for the biochemical HTS were initially run in duplicate at a single concentration (10 uM for CYP450 assays and 25 uM for all others). Assay-chemical combinations meeting a pre-defined threshold (e.g., 30% inhibition and other criteria defined below) were then run in singleton concentration-response format with maximum concentration of 20 uM for CYPs and 50 uM for all others. Each assay was run with positive and negative controls, and concurrent controls on every plate. The follow-up (secondary) screen tested active chemical-pairs in concentration series, as well as a few additional assays not tested in the primary screen, some selected negative inactives, and several cases re-run in the concentration series for confirmatory purposes.
`Nc1ccc(Nc2ccccc2)cc1`: the AC50 was 5.61 µM (active).

Regarding `CNS(=O)(=O)c1cc(C(=O)N2CCC(CCN3C4CCC3CC(n3c(C)nc5ccccc53)C4)(c3cccc(F)c3)CC2)c(Cl)cc1F` (stereo unspecified), the AC50 was 14.5 µM (active). In the case of `O=C(O)CCN(C1(C(=O)NO)CCCC1)S(=O)(=O)c1ccc(Oc2ccc(F)cc2)cc1`, the AC50 is 0.0041 µM (active). For `Fc1ccccc1[C@@H](F)COC1CCC(Nc2ncnc3[nH]ncc23)CC1` (stereo partly specified), the outcome was inactive. Still for that read-out and setting: next, `CCCCCCCCCCCCCCCO`: “inactive”. As for `O=C(O)c1cc(N=Nc2ccc(S(=O)(=O)Nc3ccccn3)cc2)ccc1O`, the AC50 was 19.5 µM (active). For the compound `CC(C)CCCCCCCOC(=O)CCCCC(=O)OCCCCCCCC(C)C`, the call was inactive. Consider `CCc1cc(SCc2sc(-c3ccc(C(F)(F)F)cc3)nc2CN2CCN(c3ccc(OC)cc3)CC2)ccc1OCC(=O)O`, for which the AC50 is 5.85 µM (active). In the case of `COC(=O)c1c(Cl)c(Cl)c(C(=O)OC)c(Cl)c1Cl`, the result was inactive. Take `CC(C)(O)c1coc(S(=O)(=O)NC(=O)Nc2c3c(cc4c2CCC4)CCC3)c1`: the AC50 was 20.6 µM (active). With `CCCCC(CC)COC(=O)c1ccc(C(=O)OCC(CC)CCCC)cc1` (stereo unspecified), the result was inactive.
